{"source": "PubChem BioAssay (NCATS)", "note": "Inconclusive results are not listed. Where a call stands in place of a potency, no number is given. Calls of active or inactive are those of the source. Calls come from the whole dose curve; as a rule, active = well fitted inhibition curve with a large enough effect; inconclusive = small, poorly fitted or top-dose-only effect; inactive = flat fitted curve, though single readings scatter. Potency is the fitted concentration of half-maximal effect."}
{"system": "DIV30", "assay": "qHTS profiling for inhibitors of Plasmodium falciparum proliferation (AID 504749); note: nearly all actives have a fitted effect of over 60% in size", "details": "P. falciparum in erythrocytes, SYBR Green DNA, 72 h; series mostly up to 28.7 µM", "how_it_was_run": "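SYBR Green fluorescence (ex 485 nm, em 535 nm) reports parasite DNA after 72 h compound exposure of infected red cells at 0.3% parasitemia, 2.5% hematocrit; signal normalized to 0.29 uM artemisinin and vehicle wells.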"}
{"smiles": "O=[N+]([O-])c1ccccc1", "Potency": "inactive"}
{"smiles": "O=C1CC[C@@]2(O)C3Cc4ccc(O)c5c4C2(CCN3CC2CC2)[C@H]1O5", "note": "(some centres undefined)", "Potency": "inactive"}
{"smiles": "O=C/C=C/c1ccccc1", "Potency": "inactive"}
{"smiles": "CCNC(C)Cc1cccc(C(F)(F)F)c1", "note": "(centres undefined)", "Potency": "inactive"}
{"smiles": "CC1CCC(C(C)C)C(OC(=O)c2ccccc2N)C1", "note": "(centres undefined)", "Potency": "inactive"}
{"smiles": "c1csc(C2(N3CCCCC3)CCCCC2)c1", "Potency": "inactive"}
{"smiles": "[Cl-].[Cl-].[Hg+2]", "Potency": "15.1 µM (active)"}
{"smiles": "CCC1(CC)C(=O)NC(=O)N(C)C1=O", "Potency": "inactive"}
{"smiles": "CCC1C(C)=NN=C(c2ccc(OC)c(OC)c2)c2cc(OC)c(OC)cc21", "note": "(centres undefined)", "Potency": "inactive"}
{"smiles": "F/C(COc1ccc2c(c1)[nH]c1ccccc12)=C1/CN2CCC1CC2", "Potency": "10.7 µM (active)"}
{"smiles": "Oc1cccc[c]1[Hg][Cl]", "Potency": "9.53 µM (active)"}
{"smiles": "C[C@H]1CCC[C@H](O)CCCCCc2cc(O)cc(O)c2C(=O)O1", "Potency": "inactive"}
{"smiles": "ClC1C(Cl)C(Cl)C(Cl)C(Cl)C1Cl", "note": "(centres undefined)", "Potency": "inactive"}
{"smiles": "CCC1(c2ccccc2)C(=O)NC(=O)N(C)C1=O", "note": "(centres undefined)", "Potency": "inactive"}
{"smiles": "CCCCCCCCCC(=O)O[C@H]1CC[C@H]2[C@@H]3CCC4=CC(=O)CC[C@]4(C)[C@H]3CC[C@]12C", "Potency": "inactive"}
{"smiles": "CCC1(c2ccccc2)C(=O)NC(=O)N(C(=O)c2ccccc2)C1=O", "note": "(centres undefined)", "Potency": "inactive"}
{"smiles": "Cc1sc2ccccc2c1CC1=NCCN1", "Potency": "inactive"}
{"smiles": "O=C1CN=C(c2ccccc2)c2cc(Cl)ccc2N1CC1CC1", "Potency": "inactive"}
{"smiles": "CC(C)Nc1ccc(Nc2ccccc2)cc1", "Potency": "4.78 µM (active)"}
{"smiles": "O=c1c2ccccc2[se]n1-c1ccccc1", "Potency": "inactive"}
{"smiles": "CC12NC(Cc3ccccc31)c1ccccc12", "note": "(centres undefined)", "Potency": "inactive"}
{"smiles": "c1ccc2cc(CC3=NCCN3)ccc2c1", "Potency": "inactive"}
{"smiles": "Oc1cc(Cl)c(Cl)cc1Cl", "Potency": "inactive"}
{"smiles": "CN1[C@@H]2CC[C@H]1CC(OC1c3ccccc3CCc3ccccc31)C2", "note": "(some centres undefined)", "Potency": "inactive"}
